# Assay outcomes (PubChem)
# A selection: hits, their analogues and other compounds. The true share with any hit is near 2.8%.
# ATXN2 expr inh: ATXN2 expression inhibition; Potency, µM (highest dose often 57 µM), for the others: at the highest dose activity change, negative = inhibition, usual class: inhibitors; HEK-293 ATXN2-luciferase reporter, luminescence, 24 h; 360,000 tested, 0.72% active; also: % is scaled to controls: 0 for no effect and ±100 for the full control effect; nearly all actives have a fitted effect of over 55% in size
#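 ATXN2-luciferase reporter cells (luciferase flanked by upstream and downstream ATXN2 gene portions) were treated 24 h at 37 °C with compounds at up to 57 uM. SteadyGlo luminescence gave expression; GF-AFC fluorescence gave viability.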
# HepG2 viability: HepG2 cytotoxicity, counter-screen for TGF-b inhibitors; HepG2 CAGA-GFP viability, ATP luminescence, 18 h; Potency, µM (series often up to 46.1 µM), inactives show top-dose activity change, negative = cytotoxicity, most hits filed as cytotoxic; 410,000 tested, 0.76% active; AID 588856
#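 HepG2 CAGA-GFP cells (1000/well, DMEM with 1% FBS) received compound, then TGF-beta at 500 pg/mL final, and were incubated 18 hours at 37 degrees C. Viability was read by CellTiter-Glo luminescence. Media-only wells were set as complete cell-killing and DMSO as no toxicity.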
# ATXN viability: cell viability loss in ATXN counter-screen; S2 cells (HEK-293 line with an ATXN2-luciferase reporter) viability, CellTiter-Fluor protease fluorescence, 24 h; Potency, µM (doses to about 56.7 µM), hits mostly cytotoxic; 400,000 tested, 0.49% active; AID 651635; also: nearly all actives have a fitted effect of over 40% in size
# HttQ103 aggreg: mutant huntingtin aggregation inhibition; Potency, µM (top dose mostly 46.1 µM), inactives show top-dose activity change, negative = inhibition, hits mostly inhibitors; 220,000 tested, 1.1% active; PC12 HttQ103-GFP aggregates, Acumen cytometry, 40 h; also: % is scaled to controls: 0 for no effect and ±100 for the full control effect; nearly all actives have a fitted effect of over 60% in size
#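 Huntingtin Q103 exon 1–GFP aggregates in induced PC12 cells (100 nM tebufenozide) were quantified by cytometry from lysates, with compounds dosed in titration.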
# TGFb SMAD3 inh: TGF-b pathway inhibition; HepG2 CAGA-GFP TGF-b/SMAD3 reporter, GFP fluorescence, 18 h; TGF-beta stimulated, 500 pg/mL final; Potency, µM (series often up to 46.1 µM), inactives show at the highest dose activity, negative = inhibition, usual class: inhibitors; 410,000 tested, 1.2% active; AID 588855; also: % is scaled to controls: 0 for no effect and ±100 for the full control effect; nearly all actives have a fitted effect of over 65% in size
#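 Inhibition of TGF-beta-driven CAGA-GFP reporter expression in HEPG2 cells is measured by cellular GFP fluorescence after 18 h stimulation with 500 pg/mL recombinant TGF-beta in 1% FBS medium at 37 degrees C.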
# HTT cytoprotect: protects HTT-Q103 PC12 cells, measured by ATP; AID 1471; Potency, µM (top dose mostly 56.4 µM), inactives show cytoprotection (ATP increase), usual class: activators; 230,000 tested, 0.14% active; PC12 HTT-Q103 induced, cytoprotection, ATP luminescence, 40 h; also: % of control where 0% means no effect; nearly all actives have a fitted effect of over 45% in size
#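 Huntington model: PC12 line, ecdysone-inducible HTTQ103 exon1–GFP, tebufenozide 100 nM. Test articles in a dose series. Endpoint luminescence from cellular ATP.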
# Active calls of the source: *; i = inactive; ? = inconclusive; / = no result shown; [ ] = remark or other dose. Calls follow the shape of the dose curve; as a rule, active = well fitted curve in the direction sought with a large enough effect; inconclusive = small, poorly fitted or top-dose-only effect, or another doubt; inactive = no such curve, though single readings can be large; an effect the other way counts as inactive or inconclusive. Potency is read from the fitted curve at half-maximal effect.
SMILES,ATXN2 expr inh,HepG2 viability,ATXN viability,HttQ103 aggreg,TGFb SMAD3 inh,HTT cytoprotect
CC(=O)NC(c1ccc(C(C)C)cc1)c1ccc2cccnc2c1O (stereo not drawn),3.2µM*,-54%,?,/,?,/
C[C@@H]1CN([C@H](C)CO)S(=O)(=O)c2ccc(Br)cc2O[C@@H]1CN(C)Cc1ccc(-c2ccccc2)cc1,?,-57%,?,/,16µM*,/
CSc1nnc(CNC(=O)c2cccc3ccccc23)n1-c1ccccc1C,/,/,i,/,/,/
Cc1ccc(C(=O)Nc2ccc(Cc3ccncc3)cc2)cc1[N+](=O)[O-],-39%,-26%,?,13µM*,-17%,-49%
O=C(CCn1cnc2ccccc21)N/N=C/c1ccc(O)cc1,0%,-12%,i,10%,0%,12%[10 µM]
Cc1n[nH]c(C)c1Cc1sc2c(c1C(=O)N1C[C@H](O)CO1)c(=O)n(C)c(=O)n2CC(C)C,-10%,/,/,/,/,/
CCOC(=O)c1c(NC(=O)C(NCCN(C)C)c2ccccc2)sc2c1CCCC2 (stereo not drawn),28µM*,-105%,/,/,?,/
OC(CN1CCCC1)c1ccccc1 (stereo not drawn),/,-1%,/,/,-5%,/
CCN(CC)S(=O)(=O)c1ccc(Oc2ccccc2)cc1,-6%,-19%,i,16µM*,4%,-9%
COC(=O)c1cc(OC)c(OC)cc1NC(=O)C1CCC(=O)N1S(=O)(=O)c1ccc(C)cc1 (stereo not drawn),18%,4%,i,3.2µM*,-2%,-25%
COc1ccccc1C1CN(CCNC(=O)c2ccccc2Cl)Cc2ccccc2O1 (stereo not drawn),/,/,i,/,/,/
COc1ccc(C2/C=C\CN(S(=O)(=O)c3ccc(C)cc3)C(Cc3ccccc3)C(=O)N2Cc2ccc(F)cc2)cc1 (stereo not drawn),/,-9%,/,/,-2%,/
COC(=O)c1ccc(NC(=O)c2nc(S(=O)(=O)Cc3ccccc3F)ncc2Cl)cc1,/,13µM*,/,/,6.3µM*,/
COc1ccc(/C=C/C(=O)c2ccccc2)cc1COc1ccc(F)cc1,?,-18%,?,-5%,1%,-10%
CCc1ccccc1S(=O)(=O)Cc1ccc(C(=O)NCCc2ccc(Cl)cc2)o1,?,-46%,/,/,11µM*,/
COC(=O)[C@H](C)N(Cc1ccc(Cl)c(Cl)c1)S(=O)(=O)CCN1CCCC1,-14%,-17%,i,/,-2%,/
O=S(=O)(NC1CC1)c1ccc(S(=O)(=O)N2CCCc3ccccc32)cc1,-17%,-34%,i,11µM*,?,23%[10 µM]
O=C(Oc1ccc(NC2=C(Cl)C(=O)c3ccccc3C2=O)cc1)c1ccc([N+](=O)[O-])cc1,/,4%,?,?,-9%,4%[1.9 µM]
COc1c(C)cnc(Cn2cnc3c(Cl)nc(N)nc32)c1C,0.19µM*,/,/,/,/,/
O=C(Nc1ccc(Cc2ccncc2)cc1)c1ccc([N+](=O)[O-])o1,9%,-33%,i,/,16µM*,/
CCOC(=O)N1CCN(Cc2ccccc2Cl)CC1,1%,0%,i,0%,5%,4%[0.074 µM]
CCn1c(=O)c2cc(C(=O)NCc3cc(OC)ccc3OC)sc2c2ccccc21,-8%,-28%,i,/,2.5µM*,/
Cc1ccccc1C1=NC(C(F)(F)F)(C(F)(F)F)c2c(n(C)c(=O)n(C)c2=O)N1,-10%,-18%,i,-3%,-13%,5%[10 µM]
CCN(CC(=O)Nc1ccc(OC)cc1)C(=O)Cc1coc2cc(C)c(C)cc12,-11%,11µM*,i,/,0%,/
Cc1ccccc1Nc1cc(C(=O)NCCc2ccc(Cl)cc2)c2ccccc2n1,?,-34%,?,/,?,/
SMILES,ATXN2 expr inh,HepG2 viability,ATXN viability,HttQ103 aggreg,TGFb SMAD3 inh,HTT cytoprotect
O=C(NCc1ccc2c(c1)OCO2)c1nc(S(=O)(=O)Cc2ccccc2F)ncc1Cl,/,16µM*,/,/,11µM*,/
Cc1cc(C)cc(C(=O)NCc2nc(-c3cccc(NC(=O)c4ccccn4)c3)oc2C)c1,/,/,i,/,/,/
O=C(Nc1nc2cc3c(cc2s1)OCCO3)C1=COCCO1,?,8.9µM*,i,-4%[9.22 µM],-13%,-88%[10 µM]
CC#CCN1c2ccccc2[C@]23C[C@@H](C(=O)OC)N(S(=O)(=O)c4c(C)noc4C)C2=NC(C(=O)OC)=C(C(=O)OC)[C@H]13,/,/,/,/,/,-12%[10 µM]
CN(c1ccc(/C=C/c2ccccc2)cc1)P1(=O)NCCCO1 (stereo not drawn),/,-19%,/,/,1%,/
O=S(=O)(c1ccc(Br)cc1)N1CCN(c2nc(-c3ccccc3)nc3ccccc23)CC1,/,18%,/,/,22%,/
Cc1noc(C)c1C(=O)OCC(=O)Nc1cccc(S(=O)(=O)N(C)C)c1,-3%,4%,i,-2%,-11%,20%[10 µM]
Cc1cccc(NC(=O)CSc2nc(=O)n(Cc3cccnc3)c3c2CCC3)c1,-15%,-33%,i,/,18µM*,/
CC1=NN(c2ccc(Cl)cc2)C(=O)C1C(c1cccc(O)c1)c1c(C)[nH]n(-c2ccc(Cl)cc2)c1=O (stereo not drawn),-17%,-42%,i,13µM*,?,33%[10 µM]
CCN(CC)CCn1c(=N)n(CCOc2ccccc2)c2ccccc21,0%,-75%,i,-22%,85%,-62%
Nc1ccc(-c2cc3ccccc3oc2=O)cc1,0.28µM*,-26%,/,/,13%,/
CCOC(=O)CSc1nc2ccccc2c(=O)n1CC,8%,4%,i,-22%,4%,-10%[0.074 µM]
C[C@H]1[C@H](C)CC[C@@]2(C(=O)O)CC[C@]3(C)C(=CC[C@H]4[C@@]5(C)C[C@@H](O)[C@H](O)[C@@](C)(CO)[C@@H]5CC[C@@]43C)[C@@H]12,/,/,/,/,/,16%
Cc1cc(C)cc(O)c1,/,/,/,/,/,-4%
CCOC(=O)c1c(-c2ccccc2)c2cc(OC)ccc2n1CCCN(C)C,/,18µM*,i,/,?,/
O=C(NC(c1ccc(Cl)cc1)c1c(O)ccc2ccccc12)c1ccccc1 (stereo not drawn),13%,18µM*,i,?,11µM*,17%[10 µM]
CC1(C)OC[C@@H]2O[C@@]3(C(=O)O)OC(C)(C)O[C@@H]3[C@@H]2O1,/,/,/,0%,/,14%
CCCCCCCCCC[n+]1ccc(/C=C/c2c[nH]c3ccccc23)c2ccccc21,/,13µM*,/,/,7.1µM*,/
NS(=O)(=O)c1ccc(Sc2nc3ccccc3s2)c([N+](=O)[O-])c1,?,13µM*,i,-24%[9.22 µM],?,-15%[10 µM]
Oc1ccc(/C=N/Nc2ccnc3cc(Cl)ccc23)cc1O,?,-41%,32µM*,15%[9.22 µM],?,-19%[10 µM]
